CYP2C19 inh: inhibitors of human CYP2C19. P33261. CYP2C19 Supersomes, luciferin-H EGE luminescence, 30 min. inhibition, % at 5 µM. 96,000 compounds, 21% hits;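 active means CYP2C19 inhibition above a set limit at 5 µM in the primary screen, cut at about 50% in these data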;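 further: plate controls were negative control wells for no effect and 2.5 mM tranylcypromine positive control for full effect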
CYP2C19 activ: cytochrome P450 2C19 (human) activation; P33261; recombinant CYP2C19, luciferin-H EGE luminescence; active compounds read high; 0 = fully inhibited enzyme, 1 = untreated enzyme; activation factor at 5 µM; 96,000 tested, under 10 active;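 active means activation factor of at least 2 at 5 µM in the primary screen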;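 further: 0 = wells with 2.5 mM tranylcypromine and 1 = vehicle-only wells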
CYP2C9 inhib: human CYP2C9 inhibition; P11712; CYP2C9 Supersomes, luciferin-H conversion, luminescence; inhibition, % at 5 µM; 96,000 compounds, 20% hits; AID 777;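 active means blocking of liver enzyme CYP2C9 beyond about 50% at 5 µM, limit read from the data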
Target sequence (P11712 whole entry, looked up): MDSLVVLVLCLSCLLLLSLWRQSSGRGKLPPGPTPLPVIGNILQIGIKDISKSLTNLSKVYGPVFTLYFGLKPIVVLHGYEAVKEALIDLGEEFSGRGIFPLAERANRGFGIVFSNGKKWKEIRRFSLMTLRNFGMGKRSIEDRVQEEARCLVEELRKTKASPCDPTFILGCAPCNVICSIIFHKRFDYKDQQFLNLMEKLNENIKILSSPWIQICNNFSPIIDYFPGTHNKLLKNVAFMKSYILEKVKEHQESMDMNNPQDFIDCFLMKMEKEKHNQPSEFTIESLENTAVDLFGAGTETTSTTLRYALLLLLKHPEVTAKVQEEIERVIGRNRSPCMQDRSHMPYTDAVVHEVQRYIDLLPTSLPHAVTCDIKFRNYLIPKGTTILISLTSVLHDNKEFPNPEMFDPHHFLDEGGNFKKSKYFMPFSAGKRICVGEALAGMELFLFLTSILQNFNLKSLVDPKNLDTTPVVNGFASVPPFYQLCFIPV
CYP2C9 activ: CYP2C9 (human) activation. recombinant CYP2C9, luciferin-H conversion, luminescence; active compounds read high; factor 1 = untreated enzyme, 0 = blocked. activation factor at 5 µM. 96,000 compounds, 1.4% hits;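 active means activation factor of 2 or more for CYP2C9 at a 5 µM dose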;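 further: 0 = sulfaphenazole-blocked wells and 1 = vehicle-only wells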
Starred values were filed as active, the others as inactive. Only some compounds are listed: those with a hit (about 31% of all), similar ones and a draw of the others.

SMILES	CYP2C19 inh	CYP2C19 activ	CYP2C9 inhib	CYP2C9 activ
Cc1ccc2nc(-c3cccc(S(=O)(=O)N(C)C)c3)cn2c1	14	0.9	14	0.9
CCOC(=O)c1[nH]c(C)c(C(=O)N2CCN(c3ccc(F)cc3)CC2)c1C	79*	0.2	77*	0.2
COc1ccc(Cl)cc1NC(=O)NC1CCCCC1	21	0.8	-14	1.1
Cc1cc(C)c(C#N)c(SCC(=O)NC2CC2)n1	3	1	-27	1.3
CCOC(=O)c1c(C)[nH]sc1=S	8	0.9	14	0.9
O=C(C1CC(=O)N(C2CCCC2)C1)N1CCC(Cc2ccccc2)CC1 (configuration not stated)	5	0.9	32	0.7
Cc1nn(-c2ccccc2)c(Cl)c1/C=C/C(=O)c1ccccc1	70*	0.3	66*	0.3
CCn1c(CSc2nc3ccccc3s2)nc2ccccc21	98*	0	-27	1.3
Cn1c(CNc2ccccc2)nc2ccccc21	52*	0.5	34	0.7
CCCCc1ccc(NC(=O)OC)cc1	49	0.5	65*	0.4
Nn1c(SCC(=O)N2CCOCC2)nnc1-c1ccccc1Cl	-5	1.1	0	1
Cc1cccc(OCc2nc(C)cc(=O)[nH]2)c1	-2	1	-19	1.2
CCOC(=O)c1c(C)[nH]c(C(=O)COC(=O)c2[nH]c(C)c(C(C)=O)c2C)c1C	24	0.8	17	0.8
O=C(CSc1nc(-c2ccccc2)cc(C(F)(F)F)n1)NCCN1CCOCC1	38	0.6	27	0.7
Brc1cnc(N2CCCC2)nc1N1CCOCC1	33	0.7	20	0.8
O=C(Nc1ccc2c(c1)OCCO2)C1CCCN1S(=O)(=O)c1ccc(Cl)cc1 (configuration not stated)	88*	0.1	96*	0
Clc1cccc(CSc2nccn2-c2ccccc2)c1	73*	0.3	16	0.8
O=C(CCc1ccccc1)N1CCN(CCO)CC1	7	0.9	6	0.9
COc1cc(C(=O)NCc2ccco2)c(Br)c(OC)c1OC	39	0.6	-13	1.1
Cc1ccc(CNC(=O)C23CN(Cc4ccccc4)CC2C(c2cccc([N+](=O)[O-])c2)=NO3)cc1 (configuration not stated)	88*	0.1	61*	0.4
Cc1cc(C)c(C#N)c(SCC(=O)N2CCN(Cc3ccccc3)CC2)n1	52*	0.5	30	0.7
CC(C)Oc1cccc(C(=O)NC(=S)N2CCN(c3ccc(C(F)(F)F)cc3[N+](=O)[O-])CC2)c1	32	0.7	62*	0.4
CCOC(=O)C1=C(c2ccccc2)N=C2SCC(=O)N2C1c1ccc2c(c1)OCO2 (configuration not stated)	10	0.9	-4	1
CN1CCN(CC(=O)Nc2ccc(Cl)cc2Cl)CC1	50	0.5	-2	1
CCCCC1(C)Nc2ccccc2-c2nc3ccccc3n21 (configuration not stated)	81*	0.2	57*	0.4
SMILES	CYP2C19 inh	CYP2C19 activ	CYP2C9 inhib	CYP2C9 activ
COc1ccc(S(=O)(=O)N2CCN(c3ccc4nnc(-c5ccc(F)cc5)n4n3)CC2)cc1	90*	0.1	97*	0
CS(=O)(=O)N1CCC(C(=O)N2CCc3ccccc3C2)CC1	95*	0.1	-23	1.2
CCOC(=O)c1[nH]c2ccccc2c1N=CN(CC)CC	1	1	5	1
COc1ccc(OC)c(C2=Nn3c(nnc3-c3cc(OC)c(OC)c(OC)c3)SC2)c1	60*	0.4	88*	0.1
O=C(Nc1ccccc1C(=O)O)c1cccc(NC(=O)c2ccc(Br)o2)c1	2	1	91*	0.1
O=C(CSc1cn(Cc2ccccc2)c2ccccc12)Nc1nccs1	96*	0	99*	0
O=C(NCc1ccccc1)C1(c2ccccc2)CCN(S(=O)(=O)c2ccccc2)CC1	40	0.6	38	0.6
Cc1snc(S(=O)(=O)Cc2ccccc2Cl)c1C#N	38	0.6	4	1
Cn1ccnc1SCC(=O)Nc1cccc(C(F)(F)F)c1	87*	0.1	-52	1.5
O=C(N/N=C/c1cccnc1)C(O)(c1ccccc1)c1ccccc1	39	0.6	41	0.6

Assay outcomes as filed in PubChem BioAssay.
